Experimental data taken from PubChem BioAssay (EPA / NIEHS).
Records with an inconclusive call do not appear. Calls of active or inactive are those of the source. Rule for the calls, unless noted: active = hit-call score of the fitted dose curve at least 0.9, where 1 is the maximum; inconclusive = response in the unintended direction; inactive = score below 0.9.

Tests used:
[1] = Tanguay_ZF_120hpf_PE_legacy: (Legacy) Oregon State University Tanguay Lab 120 Hour Post-fertilization zebrafish Assay for Pericardial Edema (AID 2283640);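 for AC50: potency for increased incidence of pericardial edema versus DMSO baseline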
Method in brief: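 Zebrafish larvae are exposed from early development to 120 hpf at 28C, with 0.64% DMSO final. Each surviving larva receives a yes/no pericardial edema call by brightfield imaging, analysed relative to the DMSO baseline.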

[2] = Tanguay_ZF_120hpf_PFIN_legacy: (Legacy) Oregon State University Tanguay Lab 120 Hour Post-fertilization zebrafish Assay for Pectoral Fin Malformation (AID 2283648);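 note: each larva judged yes or no for fin defect by brightfield with dead larvae skipped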
Method in brief: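 Binary pectoral fin malformation call at 120 hpf by brightfield microscopy; 5D wild-type zebrafish, chorion removed at 4 hpf, one embryo per well from 6 hpf, static exposure at 28C; DMSO (0.64% final) as baseline.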

[3] = Tanguay_ZF_120hpf_CFIN_legacy: (Legacy) Oregon State University Tanguay Lab 120 Hour Post-fertilization zebrafish Assay for Caudal Fin Malformation (AID 2283649)
Method in brief: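 Single dechorionated 5D wild-type embryos are dosed at 6 hpf (final DMSO 0.64%) and held statically at 28C. Caudal fin malformation is recorded as present or absent at 120 hpf under brightfield, excluding dead embryos.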

[4] = Tanguay_ZF_120hpf_PIG_legacy: (Legacy) Oregon State University Tanguay Lab 120 Hour Post-fertilization zebrafish Assay for Pigmentation Malformation (AID 2283650);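 note: dechorionated Tropical 5D zebrafish embryos exposed singly from 6 to 120 hpf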
Method in brief: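 Brightfield scoring of pigmentation malformation at 120 hpf, recorded as binary present/absent per larva. Exposure: dechorionated 5D wild-type embryos, one per well, static from 6 hpf at 28C, final DMSO 0.64% (vol/vol). Dead embryos not scored.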

[5] = Tanguay_ZF_120hpf_NC_legacy: (Legacy) Oregon State University Tanguay Lab 120 Hour Post-fertilization zebrafish Assay for Notochord and Tail Malformation (AID 2283656)
Method in brief: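 Binary notochord-distortion calls, made by brightfield inspection, form the read-out; activity is fitted in the positive direction against DMSO. Exposure ran statically from 6 to 120 hpf at 28C with 0.64% DMSO.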

[6] = Tanguay_ZF_120hpf_TR_legacy: (Legacy) Oregon State University Tanguay Lab 120 Hour Post-fertilization zebrafish Assay for Touch Response (AID 2283667)
Method in brief: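 Binary touch-response call at 120 hpf, analysed as gain of signal versus DMSO baseline. Wild-type 5D larvae, static exposure at 28C, 0.64% DMSO final; 5uM trimethyltin chloride as positive control.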

[7] = STM_H9_OrnithineISnorm_perc: Stemina devTOX quickPredict H9 human embryonic stem cell (hESC)-based Assay for Ornithine (ORN) Metabolite Biomarker, Normalized (AID 2283712; active = hit-call score of the fitted dose curve at least 0.9, where 1 is the maximum; inactive = score below 0.9;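 note: ornithine released into spent medium during last day measured by mass spectrometry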)
Method in brief: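 UPLC-HRMS readout: endogenous ornithine EIC area / 13C-ORN internal standard, then % of 0.1% DMSO median. H9 hESCs (pluripotent), 72h exposure, re-dosed with fresh media q24h; last 24-h spent media, deproteinized in 40% acetonitrile.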

[8] = Tanguay_ZF_120hpf_BRAI_legacy: (Legacy) Oregon State University Tanguay Lab 120 Hour Post-fertilization zebrafish Assay for Brain Malformation (AID 2283641)
Method in brief: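 Static exposure of staged wild-type embryos until 120 hpf, kept at 28C with light excluded and final DMSO of 0.64% (vol/vol). Presence or absence of brain malformation was noted under brightfield; mortality precluded scoring.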

[9] = Tanguay_ZF_120hpf_TRUN_legacy: (Legacy) Oregon State University Tanguay Lab 120 Hour Post-fertilization zebrafish Assay for Truncated Body (AID 2283655)
Method in brief: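 Single dechorionated zebrafish embryos received test chemical from 6 hpf in 0.64% DMSO, kept at 28C. At 120 hpf, brightfield inspection noted any truncated body.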

[10] = Tanguay_ZF_120hpf_SOMI_legacy: (Legacy) Oregon State University Tanguay Lab 120 Hour Post-fertilization zebrafish Assay for Somite Malformation (AID 2283647)
Method in brief: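 Somitogenesis defects are recorded as binary calls in whole larvae at 120 hpf after continuous static chemical exposure starting at 6 hpf in dechorionated 5D embryos. DMSO serves as negative control and baseline.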

[11] = test system: Thyroperoxidase (TPO), gene 54314; experiment: CCTE_Simmons_AUR_rTPO: CCTE's Amplex UltraRed Assay for Thyroperoxidase (TPO) Inhibition, Simmons Lab (AID 2283662);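 note: potency for loss of signal meaning inhibition of peroxidase activity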
Method in brief: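 Rat thyroid microsomal TPO + 25 uM AUR in 200 mM K phosphate; cpd 5 nM–87.5 uM [final], 8 conc, 0.5% DMSO; 300 uM H2O2 starts rxn; 37C dark 30 min; endpoint FI 544/590 nm; n=3.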

[12] = CCTE_Simmons_CellTiterGLO_HEK293T: Viability Assessment in CCTE's Assays for Thyroperoxidase (TPO) Inhibition, Simmons Lab (AID 2283665)
Method in brief: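 Luminescent ATP readout (CellTiter-Glo, 20 min at room temperature) after 24 hr exposure of HEK293T cells to 5 nM–87.5 uM final compound; signal loss relative to DMSO vehicle indicated cytotoxicity; dichlone titrated as positive control.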

[13] = CCTE_Padilla_ZF_144hpf_TERATOSCORE: (Legacy) CCTE's 144 Hour Post-fertilization zebrafish Assay Teratoscore, Padilla Lab (AID 2283679; active = hit-call score of the fitted dose curve at least 0.9, where 1 is the maximum; inactive = score below 0.9;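 for AC50: zebrafish embryos with chorions exposed by immersion from 6-8 hpf to 5 dpf with daily renewal; teratogenicity score from eye scoring of death hatching and malformations at 144 hpf; higher score means more developmental defects relative to DMSO baseline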)
Method in brief: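 Larvae scored by eye at 144 hpf for death, hatching and malformations after a day in clean Hanks'. Before that, daily-renewed exposure at 80 uM (0.4% DMSO, 26C) from roughly 6-8 hpf through 5 dpf, 4 embryos per chemical.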

[14] = Tanguay_ZF_120hpf_CIRC_legacy: (Legacy) Oregon State University Tanguay Lab 120 Hour Post-fertilization zebrafish Assay for Circulatory Malformation (AID 2283651)
Method in brief: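 Static exposure, 6–120 hpf, 28C, sealed and dark; one dechorionated 5D embryo/well; DMSO 0.64% v/v final. Binary circulation endpoint by brightfield; dead embryos not scored.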

[15] = Tanguay_ZF_120hpf_SWIM_legacy: (Legacy) Oregon State University Tanguay Lab 120 Hour Post-fertilization zebrafish Assay for Swim Bladder Malformation (AID 2283654);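 note: swim bladder malformation in each larva scored yes or no under brightfield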
Method in brief: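 Tropical 5D embryos dechorionated at 4 hpf; 1 embryo/well from 6 hpf; static, sealed, dark exposure at 28C until 120 hpf; final DMSO 0.64%; 5uM trimethyltin chloride positive control; swim bladder defect recorded yes/no; dead embryos not scored.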

[16] = read-out: solute carrier (SLC22A6), SLC22A6 (gene 9356); experiment: LTEA_HepaRG_SLC22A6: Life Technologies and Expression Analysis (LTEA) Assay for solute carrier (SLC22A6) using HepaRG (AID 2283653; active = hit-call score of the fitted dose curve at least 0.9, where 1 is the maximum; inactive = score below 0.9); conditions: mRNA level, 48 h; actives raise or lower the signal
Method in brief: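 Gene-expression endpoint in HepaRG hepatic cells: duplicate 8-point concentration-response, highest 100 uM, 48 h treatment in serum-free medium with 0.5% DMSO. SLC22A6 expression measured by qRT-PCR, normalised to ACTB/GAPDH/POLR2A.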

[17] = read-out: solute carrier (SLC10A1), SLC10A1 (gene 6554); experiment: LTEA_HepaRG_SLC10A1: Life Technologies and Expression Analysis (LTEA) Assay for solute carrier (SLC10A1) using HepaRG (AID 2283657; active = hit-call score of the fitted dose curve at least 0.9, where 1 is the maximum; inactive = score below 0.9); conditions: mRNA level, 48 h; actives raise or lower the signal
Method in brief: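 HepaRG, 48 h exposure, 8-pt half-log curve from 100 uM in 0.5% DMSO, duplicates. Read-out: TaqMan qRT-PCR of SLC10A1 mRNA, normalized to three housekeeping genes. Gain/loss fit vs DMSO baseline.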

[18] = read-out: matrix metalloproteinase-1 (MMP1), MMP1 (gene 4312); experiment: LTEA_HepaRG_MMP1: Life Technologies and Expression Analysis (LTEA) Assay for matrix metalloproteinase-1 (MMP1) using HepaRG (AID 2283658; active = hit-call score of the fitted dose curve at least 0.9, where 1 is the maximum; inactive = score below 0.9); conditions: mRNA level, 48 h; actives raise or lower the signal
Method in brief: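 In this screen, human liver HepaRG cultures receive each chemical in duplicate for 48 h (top 100 uM, 0.5% DMSO). MMP1 expression is then quantified by TaqMan qRT-PCR with ACTB/GAPDH/POLR2A normalization.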

[19] = read-out: Cytochrome P450 (CYP24A1_1), CYP24A1 (gene 1591); experiment: LTEA_HepaRG_CYP24A1_1: Life Technologies and Expression Analysis (LTEA) Assay for Cytochrome P450 (CYP24A1_1) using HepaRG (AID 2283671; active = hit-call score of the fitted dose curve at least 0.9, where 1 is the maximum; inactive = score below 0.9); conditions: mRNA level, 48 h; actives raise or lower the signal
Method in brief: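 Readout is CYP24A1 transcript level by qRT-PCR, normalized to three housekeeping genes, with gain or loss of signal fitted against 0.5% DMSO. Human HepaRG cells received compound for 48 h at up to 100 uM.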

Measured: AC50

OC(Cn1cncn1)(Cn1cncn1)c1ccc(F)cc1F
inactive: [1] | [2] | [3] | [4] | [5] | [6] | [7]

CC1(C)C(=O)N(Cl)C(=O)N1Cl
inactive: [1] | [8] | [2] | [3] | [4] | [9] | [5] | [6]

NC(=O)N(O)[C@@H]1COc2cc(OCc3ccccc3)ccc21
active: [11] 1.29 µM
inactive: [1] | [8] | [10] | [2] | [3] | [9] | [12] | [6] | [13]

CCCCCOC(C)=O
inactive: [1] | [8] | [10] | [3] | [4] | [14] | [15] | [9] | [5] | [6]

OCCOCCOCCO
inactive: [8] | [2] | [3] | [4] | [9] | [5] | [6]

Cn1c(=O)c2[nH]cnc2n(C)c1=O
inactive: [1] | [2] | [4] | [15] | [9] | [5] | [6] | [7]

CCCCCCCC/C=C\CCCCCCCC(=O)OC[C@@H](O)[C@H]1OC[C@H](O)[C@H]1O
inactive: [1] | [10] | [3] | [4] | [14] | [15] | [5] | [6]

CC(C)CC(C)O (stereo unspecified)
inactive: [1] | [8] | [10] | [2] | [4] | [15] | [5]

C=CN1CCCC1=O
inactive: [10] | [2] | [4] | [9]

O=C1CN(N=Cc2ccc([N+](=O)[O-])o2)C(=O)N1
active: [7] 7.42 µM
inactive: [8] | [10] | [2] | [9] | [5] | [6] | [13]

c1ccc2cc3ccccc3cc2c1
active: [17] 10.4 µM | [11] 10.6 µM
not listed: [5] | [7] | [8] | [13] | [14] | [15]
inactive: all other assays above

O=c1[nH]cnc2c1ncn2[C@H]1CC[C@@H](CO)O1
inactive: [1] | [10] | [2] | [3] | [4] | [9] | [6] | [13] | [7]

O=C(O)c1cccc(C(=O)O)c1
inactive: [1] | [10] | [2] | [3] | [4] | [14] | [15] | [9] | [5] | [6]

CCOC(N)=O
inactive: [8] | [10] | [2] | [3] | [4] | [14] | [9] | [5] | [6]

CCCOc1ccc(S(=O)(=O)N2CCN(CC)CC2)cc1-c1nc2c(CC)n(Cc3ccccn3)nc2c(=O)[nH]1
inactive: [1] | [8] | [2] | [3] | [4] | [15] | [9] | [5] | [6]

COc1cc2c(c(OC)c1OC)-c1ccc(OC)c(=O)cc1[C@@H](NC(C)=O)CC2
active: [1] 26.2 µM | [10] 25.5 µM | [2] 21 µM | [4] 22.8 µM | [17] 0.107 µM | [6] 13.3 µM | [19] 0.067 µM | [13] 61.5 µM | [7] 0.0159 µM
inactive: [3] | [16] | [5] | [18]

Cn1cc[nH]c1=S
inactive: [1] | [8] | [10] | [3] | [4] | [5] | [12] | [13] | [7]
active: [11] 0.0542 µM

c1ccc2c(c1)-c1cccc3c1c-2cc1ccccc13
inactive: [8] | [10] | [2] | [3] | [4] | [9] | [6]

OC[C@H]1O[C@@](CO)(O[C@H]2O[C@H](CO)[C@@H](O)[C@H](O)[C@H]2O)[C@@H](O)[C@@H]1O
inactive: [1] | [8] | [10] | [2] | [4] | [15] | [9] | [5] | [6]
